Source: PubChem BioAssay (several laboratories)
Only some compounds are listed: those with a hit (about 4.4% of all), similar ones and a draw of the others.
TIM10 inh: TIM10 yeast growth inhibition | S. cerevisiae TIM10 strain growth, BacTiter-Glo luminescence, 24 h | 330,000 compounds, 1.4% hits | inhibition, % at 10 µM;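 active = inhibition of 40% or more at the single tested concentration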;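 also: wild-type TIM10 isogenic control strain grown at permissive 25 °C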
PfHsp90 set2: growth inhibition of yeast expressing Plasmodium Hsp90; S. cerevisiae expressing PfHsp90, BacTiter-Glo ATP, 48 h; yeast lacking PDR1 and PDR3 efflux regulators; inhibition, % at 9.4 µM; 310,000 compounds, 0.32% hits;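 active = every replicate shows inhibition above about 80%, whatever the replicate mean, limit read from the data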
tim23-1 inh: growth inhibitors of tim23-1 mutant yeast. S. cerevisiae tim23-1 growth, BacTiter-Glo luminescence, 24 h. 330,000 compounds, 1.3% hits. AID 463212. inhibition, % at 20 µM;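 active = growth inhibition of the mutant yeast at or above 50%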;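 also: temperature-sensitive mutant grown at 25 °C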
tim10-1 inh: inhibits growth of tim10-1 mutant yeast; S. cerevisiae tim10-1 ts strain growth, BacTiter-Glo, 24 h; inhibition, % at 20 µM; 330,000 compounds, 2.2% hits; AID 463190;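 active = inhibition of at least 40%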;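 also: mutant grown at 25 °C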
SKKanGAS inh: blocks kanamycin growth of S. pyogenes SKKanGAS strain. inhibition, % at 7.5 µM. 300,000 compounds, 1.3% hits. BacTiter-Glo, 6 h;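 active = mean replicate score, as percent of positive control median, at least 50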;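 also: strain carries kanamycin resistance gene driven by streptokinase promoter and grows in 40 µg/ml kanamycin; loss of luminescence reflects streptokinase promoter inhibition or plain growth inhibition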
tim10-1 confirm: confirmation of tim10-1 mutant yeast growth inhibitors. S. cerevisiae tim10-1 ts strain growth, BacTiter-Glo, 24 h. 7,400 compounds, 56% hits. AID 463213. shares compounds with tim10-1 inh. inhibition, % at 20 µM;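 active = inhibition of yeast growth at or above a set limit in either of two repeat tests at 20 µM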;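 also: tim10-1 mutant grown at permissive 25 °C to find synthetic lethal compounds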
tim10 confirm: TIM10 yeast growth inhibition, confirmed; shares compounds with TIM10 inh; S. cerevisiae tim10 strain growth, BacTiter-Glo luminescence, 24 h; inhibition, % at 10 µM; 4,600 compounds, 63% hits; AID 463215;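 active = inhibition of yeast growth at or above a set limit in either of two replicates at 10 µM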; also: this counterscreen used the strain with wild-type TIM10
Of the large screens only hits and unclear results are named; the others gave an inactive call (follow-up assays come after a bar, where shown).

CCCn1c(SCC(=O)NC2CCCC2)nc2c1c(=O)n(C)c(=O)n2C	none
O=C1Cc2cc(S(=O)(=O)N3CCNCC3)ccc2N1	none (no result: SKKanGAS inh)
CN(C)CCCN(C(=O)c1ccc(S(=O)(=O)N2CCc3ccccc3C2)cc1)c1nc2ccc(F)cc2s1	TIM10 inh 57, tim10-1 inh 59 (no result: PfHsp90 set2) | tim10-1 confirm 36 | tim10 confirm 45
O=[N+]([O-])c1ccc(-[n+]2ccc3ccccc3c2)c([N+](=O)[O-])c1	TIM10 inh 50, tim10-1 inh 58 | tim10-1 confirm 52 | tim10 confirm 52
Cc1nnsc1S(=O)c1ccc(Cl)cc1 (stereo not drawn)	none
CCOP(=O)(OCC)C1NC(=O)N(c2ccccc2)C1=O (stereo not drawn)	none
Cc1ccc(NC(=O)Nc2c(Cl)cccc2Cl)cn1	none
O=C(/C=C/c1ccccc1)N1CCOCC1	none
CCOC(=O)[C@@H](C)N(Cc1ccc(OC)cc1)S(=O)(=O)N(Cc1ccccc1)[C@H](C(=O)OC)C(C)C	none (no result: SKKanGAS inh)
CN(CC(=O)Nc1ccc(SC(F)F)cc1)C1CCCCC1	none
COc1ccc(C(=O)Cn2c(C)nc([N+](=O)[O-])c2Br)cc1	none
COc1ccccc1/C=C/C(=O)c1cc(Br)ccc1OC(=O)c1ccco1	TIM10 inh 42, tim10-1 inh 50 | tim10-1 confirm 42 | tim10 confirm inactive
Cc1cccc(NC(=O)c2cc([N+](=O)[O-])ccc2N2CCCCC2)n1	TIM10 inh 47, tim10-1 inh 43 | tim10-1 confirm 39 | tim10 confirm inactive
CN1CCN(Cn2cc(/C=C/C(=O)c3ccccc3)c3ccccc32)CC1	TIM10 inh 66.7, tim10-1 inh 61.6 | tim10-1 confirm inactive | tim10 confirm 65.2
CCOC(=O)c1ccc(NC(=O)CC2Sc3ncnn3C2=O)cc1 (stereo not drawn)	TIM10 inh 75.2, tim10-1 inh 61.4 (no result: PfHsp90 set2) | tim10-1 confirm 58.3 | tim10 confirm 58.3
CCc1ccc(S(=O)(=O)NCC2(N3CCOCC3)CCCCC2)cc1	none (no result: SKKanGAS inh)
NC(=O)/C=C\C(=O)Nc1cccc(C(F)(F)F)c1	TIM10 inh 56, PfHsp90 set2 97, tim10-1 inh 61 | tim10-1 confirm 55 | tim10 confirm 66
CCCc1cc(-c2nc(-c3ccc(Cl)cc3)cs2)ccn1	TIM10 inh 51.1, tim10-1 inh 46.5 | tim10-1 confirm 44.8 | tim10 confirm 43.1
O=C(O)c1ccccc1C(=O)N1N=C(c2ccccc2)CC1c1ccccc1O (stereo not drawn)	none
O=C(CN1CCN(C(=O)c2c(F)cccc2F)CC1)Nc1ccccc1C(F)(F)F	none
O=C(Oc1ccc(F)cc1C(=O)/C=C/c1cccs1)c1cccc([N+](=O)[O-])c1	TIM10 inh 49.9, tim10-1 inh 50.8 | tim10-1 confirm 39.5 | tim10 confirm inactive
c1ccc(-c2nc(-n3ccnc3)nc(-n3ccnc3)n2)cc1	none (no result: PfHsp90 set2)
CCN(c1ccccc1)S(=O)(=O)c1ccc(C(=O)Nc2cc(C)ccn2)cc1	none (no result: SKKanGAS inh)
COc1ccc(C(C#N)=C2C=CC(=NO)C=C2)cc1	TIM10 inh 81, PfHsp90 set2 115, tim10-1 inh 50 | tim10-1 confirm 54 | tim10 confirm 91
O=C(NC(=S)Nc1ccccc1N1CCCC1)c1cccc(F)c1	TIM10 inh 52, tim10-1 inh 52 | tim10-1 confirm inactive | tim10 confirm 48
CCOC(=O)/C=C/C(=O)OCC(=O)Nc1ccc(OC)c(Cl)c1	TIM10 inh 44.1, tim10-1 inh 53.4 | tim10-1 confirm 40.8 | tim10 confirm 36.1
Cc1cc(-c2onc(C)c2C(=O)O)no1	none
CC(=O)N(Cc1ccc(F)cc1)C1=C(NCCc2ccccc2)C(=O)c2ccccc2C1=O	TIM10 inh 45, tim10-1 inh 41 | tim10-1 confirm inactive | tim10 confirm 31
Cc1ccc(C)c(CSC2=NCCN2S(=O)(=O)c2ccccc2)c1	SKKanGAS inh inconclusive
N#C/C(=C/c1ccc2c(c1)OCO2)C(=O)NCCc1c[nH]c2ccccc12	TIM10 inh 63, tim10-1 inh 63 | tim10-1 confirm 58 | tim10 confirm 56
